Measurements from PubChem BioAssay (Tox21).
Inconclusive results are not listed. Calls of active or inactive are those of the source. Unless noted, calls come from the whole dose curve.

assay: Nuclear factor erythroid 2-related factor 2/antioxidant responsive element (Nrf2/ARE) small molecule agonists: qHTS cell viability counter screen in human keratinocytes (AID 1919968; active = well fitted cell-killing curve with a large enough effect in the repeat runs; note: nearly all actives have a fitted effect of over 55% in size); conditions: KeratinoSens HaCaT ARE cells viability, CellTiter-Fluor, 24 h; series mostly up to 92.4 µM; activity change, negative = cytotoxicity: at the top concentration
Summary of the method: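 In human HaCaT keratinocytes stably expressing an ARE-driven luciferase, compound exposure lasted 23 h at 37 C under 5% CO2. Viable cells are quantified with a protease-based fluorogenic reagent (CellTiter-Fluor) read 1 h after addition.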
% is set by controls: 0 for no effect and ±100 for the full control effect; potency is the fitted concentration of half-maximal effect.

Compound	Potency	activity change, negative = cytotoxicity
Oc1cc2ccccc2c2ccccc12	13.7 µM (active)	–
CCCCCCC(C)Nc1ccc(Nc2ccccc2)cc1 (stereo unspecified)	48.6 µM (active)	–
CCCCCCCCCCCCCOC(=O)CCSCCC(=O)OCCCCCCCCCCCCC	–	-1.71% [at 19 µM] (inactive)
CC(C)(C)C(=O)CCc1ccc(Cl)cc1	–	0.76% (inactive)
CC(C)COC(=O)COc1ccc(Cl)cc1Cl	–	4.32% (inactive)
C=C(C)c1cccc(C(=C)C)c1	–	3.24% (inactive)
CC(C)(C)C1CCCCC1=O (stereo unspecified)	–	-3.85% (inactive)
COC(=O)CC(=O)C(C)(C)C	–	0.597% (inactive)
CC(C)NCC(O)c1cc(O)cc(O)c1 (stereo unspecified)	–	-3.34% [at 42.5 µM] (inactive)
O=C=NCC1CCCC(CN=C=O)C1 (stereo unspecified)	–	-0.126% (inactive)
NNc1nc(-c2ccccc2)cs1	–	1.46% (inactive)
O=Cc1cc(O)ccc1Br	–	14.4% (inactive)
Cc1ccc(C)c([N+](=O)[O-])c1	–	4.45% (inactive)
CCN(CC)C(=O)c1ccc(O)c(OC)c1	–	-7.01% [at 42.5 µM] (inactive)
Cc1cccc(NC(=S)N(C)C)c1	–	0.513% (inactive)
COc1ccc(OC)c(Cl)c1	–	2.7% (inactive)

assay: Nuclear factor erythroid 2-related factor 2/antioxidant responsive element (Nrf2/ARE) small molecule agonists: luciferase reporter gene qHTS assay in human keratinocytes (AID 1919969); conditions: KeratinoSens HaCaT ARE-luciferase, luminescence, 24 h; series mostly up to 92.4 µM; activity, positive = activation: at the top concentration; note: nearly all actives have a fitted effect of over 35% in size

Compound	activity, positive = activation	Potency
CC[N+](C)(CC)CCOC(=O)C1c2ccccc2Oc2ccccc21	-0.815% [at 42.5 µM] (inactive)	–
C/C=C1/C(=O)C[C@H]2[C@@H]3CCC4=CC(=O)CC[C@]4(C)[C@H]3CC[C@]12C	–	68.4 µM (active)
O=C(NN1CCCC1)NS(=O)(=O)c1ccc(Cl)cc1	-2.58% [at 42.5 µM] (inactive)	–
CCCNCCC	-0.158% (inactive)	–
O=C1CC[C@@H](C(=O)O)N1	-7.2% [at 42.5 µM] (inactive)	–
C1C2OC2C2C1C1CC2C2OC12 (stereo unspecified)	-4.79% (inactive)	–
Cc1ccc(C#N)cc1	0.967% (inactive)	–
CC[C@@]1(c2ccccc2)NC(=O)N(C)C1=O	1.59% [at 42.5 µM] (inactive)	–
CC[C@H]1O[C@]2(CC[C@@H]1C)C[C@@H]1C[C@@H](C/C=C(\C)C[C@@H](C)/C=C/C=C3\CO[C@@H]4[C@H](O)C(C)=C[C@@H](C(=O)O1)[C@]34O)O2	-49.4% (inactive)	–
O=CNc1ccccc1	4.41% (inactive)	–
FC(F)(Cl)C(F)(Cl)Cl	-4.86% (inactive)	–
CCN(C(=O)N(CC)c1ccccc1)c1ccccc1	-8.05% (inactive)	–
CCCCCC/C=C/C=O	13.3% (inactive)	–
CCCCCCCCCCO[C@@H]1O[C@H](CO)[C@@H](O)[C@H](O)[C@H]1O	1.26% (inactive)	–
CC(C)COC(=O)CCCCC(=O)OCC(C)C	-2.4% (inactive)	–
CCOc1ccc(NC(=O)CC(C)=O)cc1	0.701% (inactive)	–
CCOC(=O)CC(=O)c1ccccc1	4.44% (inactive)	–
NCCCC(N)(C(=O)O)C(F)F (stereo unspecified)	4.35% [at 42.5 µM] (inactive)	–
Cc1ccccc1Br	0.778% (inactive)	–
CCCCCCCCS(=O)(=O)O	-10% (inactive)	–

Compound	activity, positive = activation	Potency
CCOC(=O)[C@@](C)(N)Cc1ccc(O)c(O)c1	3.57% [at 42.5 µM] (inactive)	–
CC1(C)SC(C)(C)SC(C)(C)S1	-4.14% (inactive)	–
NCCCCCCNCCCCCCN	-0.218% (inactive)	–
CCN(CC)CCNC(C(=O)OCCC(C)C)c1ccccc1 (stereo unspecified)	-3.02% [at 42.5 µM] (inactive)	–
Oc1cc2ccccc2c2ccccc12	-43% (inactive)	–
CCCCCCC(C)Nc1ccc(Nc2ccccc2)cc1 (stereo unspecified)	-24.4% (inactive)	–
CCCCCCCCCCCCCOC(=O)CCSCCC(=O)OCCCCCCCCCCCCC	4.84% [at 19 µM] (inactive)	–
CC(C)(C)C(=O)CCc1ccc(Cl)cc1	0.743% (inactive)	–
CC(C)COC(=O)COc1ccc(Cl)cc1Cl	-1.6% (inactive)	–
C=C(C)c1cccc(C(=C)C)c1	1.59% (inactive)	–
CC(C)(C)C1CCCCC1=O (stereo unspecified)	-2.62% (inactive)	–
COC(=O)CC(=O)C(C)(C)C	-4.95% (inactive)	–
CC(C)NCC(O)c1cc(O)cc(O)c1 (stereo unspecified)	2.02% [at 42.5 µM] (inactive)	–
O=C=NCC1CCCC(CN=C=O)C1 (stereo unspecified)	0.747% (inactive)	–
NNc1nc(-c2ccccc2)cs1	–	62.9 µM (active)
O=Cc1cc(O)ccc1Br	–	49.2 µM (active)
Cc1ccc(C)c([N+](=O)[O-])c1	-3.11% (inactive)	–
CCN(CC)C(=O)c1ccc(O)c(OC)c1	-3.57% [at 42.5 µM] (inactive)	–
Cc1cccc(NC(=S)N(C)C)c1	3.14% (inactive)	–
COc1ccc(OC)c(Cl)c1	-8.17% (inactive)	–
